Screen size: about 5,500 compounds; about 2,000 (36%) were called active. About 18% were inconclusive and are not listed. Cut-off read from the data, not from the text of the source: active = normalized growth mostly below about 0.91 (no sharp cut-off); inconclusive = no clear call, values can overlap the other calls; inactive = mostly above about 0.92. The list shows a part of the results.
Assay: chemical genetic growth profiling, strain panel (AID 1159580);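 note: tested at 20 µM; growth read once vehicle control cultures reached saturation at 30 °C; 1 = growth at the plate median or of vehicle wells; lower values mean less growth of the strain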
Conditions: growth OD

Measured: normalized growth

COc1ccc(C2Sc3ccccc3N(CCN(C)C)C(=O)C2OC(C)=O)cc1 (stereo not given)
inactive: S. cerevisiae deletion strains, locus YKL009W, strain mrt4, hits give low values 1.04 | S. cerevisiae deletion strains, locus YKL068W, hits give low values 1.02 | S. cerevisiae deletion strains, locus YKL085W, strain MDH1 (second series), hits give low values 1.03 | S. cerevisiae deletion strains, locus YKL085W, strain MDH1, hits give low values 1.03 | S. cerevisiae deletion strains, locus YKL160W, strain elf1, hits give low values 0.972 | S. cerevisiae deletion strains, locus YKL190W, strain CNB1, hits give low values 0.994 | S. cerevisiae deletion strains, locus YKR001C, strain vps1, hits give low values 1.04 | S. cerevisiae deletion strains, locus YKR026C, strain gcn3, hits give low values 0.931 | S. cerevisiae deletion strains, locus YKR091W, strain srl3, hits give low values 0.983 | S. cerevisiae deletion strains, locus YLL001W, strain dnm1, hits give low values 0.944 | S. cerevisiae deletion strains, locus YLL026W, hits give low values 0.983 | S. cerevisiae deletion strains, locus YLL041C, strain sdh2, hits give low values 0.956 | S. cerevisiae deletion strains, locus YLR027C, strain aat2, hits give low values 0.974 | S. cerevisiae deletion strains, locus YLR039C, strain RIC1, hits give low values 1.04 | S. cerevisiae deletion strains, locus YLR058C, strain SHM2, hits give low values 1.01 | S. cerevisiae deletion strains, locus YLR102C, strain apc9, hits give low values 1.04 | S. cerevisiae deletion strains, locus YLR113W, strain HOG1, hits give low values 1.01 | S. cerevisiae deletion strains, locus YLR221C, strain rsa3, hits give low values 0.989 | S. cerevisiae deletion strains, locus YLR258W, strain gsy2, hits give low values 0.974 | S. cerevisiae deletion strains, locus YLR262C, strain YPT6 (second series), hits give low values 0.977 | S. cerevisiae deletion strains, locus YLR262C, strain YPT6, hits give low values 1.04 | S. cerevisiae deletion strains, locus YLR268W, strain sec22, hits give low values 1.03 | S. cerevisiae deletion strains, locus YLR320W, strain mms22, hits give low values 1.02 | S. cerevisiae deletion strains, locus YLR330W, strain CHS5, hits give low values 1.01 | S. cerevisiae deletion strains, locus YLR342W, strain FKS1 (second series), hits give low values 1.02 | S. cerevisiae deletion strains, locus YLR342W, strain FKS1, hits give low values 0.979 | S. cerevisiae deletion strains, locus YLR357W, strain rsc2, hits give low values 0.922 | S. cerevisiae deletion strains, locus YLR370C, strain arc18, hits give low values 0.973 | S. cerevisiae deletion strains, locus YLR371W, strain rom2, hits give low values 1.03 | S. cerevisiae deletion strains, locus YLR384C, strain iki3, hits give low values 0.941 | S. cerevisiae deletion strains, locus YLR418C, strain cdc73, hits give low values 1.06 | S. cerevisiae deletion strains, locus YML016C, strain PPZ1, hits give low values 1.01 | S. cerevisiae deletion strains, locus YML032C, strain rad52, hits give low values 1.06 | S. cerevisiae deletion strains, locus YML120C, strain ndi1, hits give low values 0.982 | S. cerevisiae deletion strains, locus YML124C, strain tub3, hits give low values 1.03 | S. cerevisiae deletion strains, locus YMR058W, strain fet3, hits give low values 0.986 | S. cerevisiae deletion strains, locus YMR078C, strain ctf18, hits give low values 1.04 | S. cerevisiae deletion strains, locus YMR125W, strain sto1, hits give low values 0.896 | S. cerevisiae deletion strains, locus YMR129W, hits give low values 0.975 | S. cerevisiae deletion strains, locus YMR205C, strain PFK2, hits give low values 0.98 | S. cerevisiae deletion strains, locus YMR223W, strain ubp8, hits give low values 1.04 | S. cerevisiae deletion strains, locus YMR231W, strain pep5, hits give low values 0.965 | S. cerevisiae deletion strains, locus YMR263W, strain SAP30, hits give low values 1 | S. cerevisiae deletion strains, locus YMR307W, strain GAS1, hits give low values 1.07 | S. cerevisiae deletion strains, locus YNL067W, strain RPL9B, hits give low values 1.02 | S. cerevisiae deletion strains, locus YNL071W, strain lat1, hits give low values 0.998 | S. cerevisiae deletion strains, locus YNL128W, strain TEP1, hits give low values 1.02 | S. cerevisiae deletion strains, locus YNL153C, strain GIM3, hits give low values 1.01 | S. cerevisiae deletion strains, locus YNL183C, strain NPR1, hits give low values 0.953 | S. cerevisiae deletion strains, locus YNL209W, strain ssb2, hits give low values 0.973 | S. cerevisiae deletion strains, locus YNL233W, strain BNI4, hits give low values 1.01 | S. cerevisiae deletion strains, locus YNL250W, strain rad50, hits give low values 1.07 | S. cerevisiae deletion strains, locus YNL271C, strain bni1, hits give low values 1.04 | S. cerevisiae deletion strains, locus YNL298W, strain CLA4, hits give low values 1.06 | S. cerevisiae deletion strains, locus YNL307C, strain MCK1, hits give low values 1.05 | S. cerevisiae deletion strains, locus YNL322C, strain KRE1 (second series), hits give low values 0.974 | S. cerevisiae deletion strains, locus YNL322C, strain KRE1, hits give low values 1.01 | S. cerevisiae deletion strains, locus YNR049C, strain mso1, hits give low values 0.977 | S. cerevisiae deletion strains, locus YNR052C, strain pop2, hits give low values 1.05 | S. cerevisiae deletion strains, locus YOL006C, strain TOP1, hits give low values 1.07 | S. cerevisiae deletion strains, locus YOL012C, strain htz1 1.17 | S. cerevisiae deletion strains, locus YOL147C, strain pex11, hits give low values 1.04 | S. cerevisiae deletion strains, locus YOR001W, strain rrp6, hits give low values 0.945 | S. cerevisiae deletion strains, locus YOR061W, strain CKA2, hits give low values 1.01 | S. cerevisiae deletion strains, locus YOR069W, strain VPS5, hits give low values 1.01 | S. cerevisiae deletion strains, locus YOR070C, strain gyp1, hits give low values 0.989 | S. cerevisiae deletion strains, locus YOR080W, strain dia2, hits give low values 0.973 | S. cerevisiae deletion strains, locus YOR083W, strain WHI5, hits give low values 0.976 | S. cerevisiae deletion strains, locus YOR106W, strain vam3, hits give low values 0.903 | S. cerevisiae deletion strains, locus YOR136W, strain idh2, hits give low values 1.04 | S. cerevisiae deletion strains, locus YOR144C, strain elg1, hits give low values 1.04 | S. cerevisiae deletion strains, locus YOR184W, strain ser1, hits give low values 1.07 | S. cerevisiae deletion strains, locus YOR231W, strain MKK1, hits give low values 1.01 | S. cerevisiae deletion strains, locus YOR265W, strain rbl2, hits give low values 0.974 | S. cerevisiae deletion strains, locus YOR270C, strain vph1, hits give low values 0.902 | S. cerevisiae deletion strains, locus YOR290C, strain snf2, hits give low values 0.998 | S. cerevisiae deletion strains, locus YOR316C, strain cot1, hits give low values 1.03 | S. cerevisiae deletion strains, locus YPL051W, strain arl3, hits give low values 0.977 | S. cerevisiae deletion strains, locus YPL055C, strain LGE1, hits give low values 1.04 | S. cerevisiae deletion strains, locus YPL078C, strain atp4, hits give low values 0.943 | S. cerevisiae deletion strains, locus YPL106C, strain sse1, hits give low values 0.976 | S. cerevisiae deletion strains, locus YPL240C, strain hsp82, hits give low values 0.972 | S. cerevisiae deletion strains, locus YPL241C, strain CIN2, hits give low values 1.01 | S. cerevisiae deletion strains, locus YPL256C, strain CLN2, hits give low values 0.991 | S. cerevisiae deletion strains, locus YPR119W, strain clb2, hits give low values 1.03 | S. cerevisiae deletion strains, locus YPR141C, strain kar3, hits give low values 1.06 | S. cerevisiae deletion strains, locus YPR163C, strain tif3, hits give low values 1.05 | S. cerevisiae deletion strains, locus YPR167C, strain met16, hits give low values 1.04 | S. cerevisiae deletion strains, strain wtn01, hits give low values 1.03 | S. cerevisiae strains, strain wild type, hits give low values 1.01

Source: PubChem BioAssay AID1159580 (chemical genetic matrix, 2015)
